The supplement of paper PMC11732987, “Enantioselective OTUD7B fragment discovery through chemoproteomics screening and high-throughput optimisation” (Communications Chemistry, 2025)

Tests used:
Assay in all cases: log2 ratio of Biotin-Ahx-Ub-VS probe labelling (fragment/DMSO); higher = less target engagement (more negative = stronger competition), active = hit call of the paper (q ≤ 0.05, log2 ratio ≤ -1)
Conditions in all cases: compound concentration: 200 uM; treatment time: 3 h
USP34 = USP34 (UniProt Q70CQ2)
Method in brief: (§1)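 HEK293T lysate, 495 µg per sample in Tris/CHAPS/IGEPAL buffer with protease inhibitors, was treated in triplicate with fragment at 200 µM or vehicle for 3 h and then with Biotin-Ahx-Ub-VS at 0.5 µM final for 1 h. Labelled DUBs were NeutrAvidin-enriched, digested with LysC and trypsin, and run by diaPASEF LC-MS/MS. Spectronaut label-free quantities were global-median-normalised, and values are average log2 fragment/vehicle ratios by unpaired t-test on proteins with ≥2 unique peptides.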

USP36 = molecular target: T1, USP36 (UniProt Q9P275)
T1 sequence (whole entry): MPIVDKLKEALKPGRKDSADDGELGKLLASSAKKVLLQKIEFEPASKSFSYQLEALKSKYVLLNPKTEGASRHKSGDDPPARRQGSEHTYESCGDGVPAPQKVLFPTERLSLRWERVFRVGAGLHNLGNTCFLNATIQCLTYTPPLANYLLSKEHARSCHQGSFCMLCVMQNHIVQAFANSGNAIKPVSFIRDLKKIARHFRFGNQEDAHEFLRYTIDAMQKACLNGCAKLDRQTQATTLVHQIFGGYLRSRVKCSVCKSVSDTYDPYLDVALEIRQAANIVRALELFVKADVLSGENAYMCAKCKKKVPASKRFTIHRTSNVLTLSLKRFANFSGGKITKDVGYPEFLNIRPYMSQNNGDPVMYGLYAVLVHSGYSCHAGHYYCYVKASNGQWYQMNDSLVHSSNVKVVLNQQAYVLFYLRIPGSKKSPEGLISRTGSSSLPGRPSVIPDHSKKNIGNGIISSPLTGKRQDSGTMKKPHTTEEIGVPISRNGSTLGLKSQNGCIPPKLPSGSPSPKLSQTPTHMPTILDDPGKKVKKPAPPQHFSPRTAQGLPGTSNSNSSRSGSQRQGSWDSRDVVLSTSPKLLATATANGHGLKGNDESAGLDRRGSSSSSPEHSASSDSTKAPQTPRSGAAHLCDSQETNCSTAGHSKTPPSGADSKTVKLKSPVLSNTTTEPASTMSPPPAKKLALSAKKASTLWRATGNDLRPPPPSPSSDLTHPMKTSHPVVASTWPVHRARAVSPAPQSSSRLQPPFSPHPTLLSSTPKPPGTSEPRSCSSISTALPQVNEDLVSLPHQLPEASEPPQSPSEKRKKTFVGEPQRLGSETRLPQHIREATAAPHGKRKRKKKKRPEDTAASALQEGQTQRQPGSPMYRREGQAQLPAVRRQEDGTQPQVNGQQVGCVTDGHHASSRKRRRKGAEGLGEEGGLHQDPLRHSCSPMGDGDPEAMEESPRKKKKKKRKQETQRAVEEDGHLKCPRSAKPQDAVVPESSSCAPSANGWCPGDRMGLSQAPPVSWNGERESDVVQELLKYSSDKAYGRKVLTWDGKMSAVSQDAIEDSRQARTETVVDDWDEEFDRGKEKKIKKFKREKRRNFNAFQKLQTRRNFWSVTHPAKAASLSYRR
Method in brief: as §1

USP38 = molecular target: T2, USP38 (UniProt Q8NB14)
T2 sequence (whole entry): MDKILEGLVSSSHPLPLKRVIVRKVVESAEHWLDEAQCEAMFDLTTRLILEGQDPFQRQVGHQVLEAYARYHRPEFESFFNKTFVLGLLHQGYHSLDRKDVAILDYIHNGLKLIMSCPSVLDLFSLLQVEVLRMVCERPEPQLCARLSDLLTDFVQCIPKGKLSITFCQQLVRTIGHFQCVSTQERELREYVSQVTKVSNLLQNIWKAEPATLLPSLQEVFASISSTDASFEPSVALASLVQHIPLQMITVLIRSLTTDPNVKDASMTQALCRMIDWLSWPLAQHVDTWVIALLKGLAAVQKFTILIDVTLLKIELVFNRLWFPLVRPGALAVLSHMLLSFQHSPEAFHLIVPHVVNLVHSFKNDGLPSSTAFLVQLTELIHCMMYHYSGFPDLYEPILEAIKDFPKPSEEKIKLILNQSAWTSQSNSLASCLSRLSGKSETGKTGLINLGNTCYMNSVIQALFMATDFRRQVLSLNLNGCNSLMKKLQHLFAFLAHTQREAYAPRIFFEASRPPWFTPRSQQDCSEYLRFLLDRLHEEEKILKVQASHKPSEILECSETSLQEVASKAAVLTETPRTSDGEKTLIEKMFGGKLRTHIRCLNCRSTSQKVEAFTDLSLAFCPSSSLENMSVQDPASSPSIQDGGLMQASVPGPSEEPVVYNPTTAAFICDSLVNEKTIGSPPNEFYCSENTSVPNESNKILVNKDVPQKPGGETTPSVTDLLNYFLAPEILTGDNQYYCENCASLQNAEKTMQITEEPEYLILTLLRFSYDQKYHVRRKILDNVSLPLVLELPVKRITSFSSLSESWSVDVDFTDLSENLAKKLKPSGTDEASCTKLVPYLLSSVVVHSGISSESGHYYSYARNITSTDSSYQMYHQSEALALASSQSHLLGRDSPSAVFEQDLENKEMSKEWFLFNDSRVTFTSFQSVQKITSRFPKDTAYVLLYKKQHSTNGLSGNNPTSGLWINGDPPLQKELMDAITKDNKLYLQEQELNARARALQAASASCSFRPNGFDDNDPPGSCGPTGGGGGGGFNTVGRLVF
Method in brief: as §1

USP39 = molecular target: T3, USP39 (UniProt Q53GS9)
T3 sequence (whole entry): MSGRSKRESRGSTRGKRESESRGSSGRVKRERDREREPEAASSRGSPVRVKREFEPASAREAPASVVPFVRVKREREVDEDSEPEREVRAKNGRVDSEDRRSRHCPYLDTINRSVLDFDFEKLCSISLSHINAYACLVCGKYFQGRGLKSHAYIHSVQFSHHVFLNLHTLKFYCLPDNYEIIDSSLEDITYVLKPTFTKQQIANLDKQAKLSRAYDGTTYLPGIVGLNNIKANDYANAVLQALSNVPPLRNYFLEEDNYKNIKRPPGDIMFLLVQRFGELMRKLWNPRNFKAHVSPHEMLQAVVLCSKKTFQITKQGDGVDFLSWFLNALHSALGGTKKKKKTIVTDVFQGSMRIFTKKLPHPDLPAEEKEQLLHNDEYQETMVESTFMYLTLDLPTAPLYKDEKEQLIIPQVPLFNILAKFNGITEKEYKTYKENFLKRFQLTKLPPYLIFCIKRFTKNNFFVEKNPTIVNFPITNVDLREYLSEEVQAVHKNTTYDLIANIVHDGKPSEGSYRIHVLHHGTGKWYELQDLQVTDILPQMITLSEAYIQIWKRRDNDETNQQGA
Method in brief: as §1

USP4 = molecular target: T4, USP4 (UniProt Q13107)
T4 sequence (whole entry): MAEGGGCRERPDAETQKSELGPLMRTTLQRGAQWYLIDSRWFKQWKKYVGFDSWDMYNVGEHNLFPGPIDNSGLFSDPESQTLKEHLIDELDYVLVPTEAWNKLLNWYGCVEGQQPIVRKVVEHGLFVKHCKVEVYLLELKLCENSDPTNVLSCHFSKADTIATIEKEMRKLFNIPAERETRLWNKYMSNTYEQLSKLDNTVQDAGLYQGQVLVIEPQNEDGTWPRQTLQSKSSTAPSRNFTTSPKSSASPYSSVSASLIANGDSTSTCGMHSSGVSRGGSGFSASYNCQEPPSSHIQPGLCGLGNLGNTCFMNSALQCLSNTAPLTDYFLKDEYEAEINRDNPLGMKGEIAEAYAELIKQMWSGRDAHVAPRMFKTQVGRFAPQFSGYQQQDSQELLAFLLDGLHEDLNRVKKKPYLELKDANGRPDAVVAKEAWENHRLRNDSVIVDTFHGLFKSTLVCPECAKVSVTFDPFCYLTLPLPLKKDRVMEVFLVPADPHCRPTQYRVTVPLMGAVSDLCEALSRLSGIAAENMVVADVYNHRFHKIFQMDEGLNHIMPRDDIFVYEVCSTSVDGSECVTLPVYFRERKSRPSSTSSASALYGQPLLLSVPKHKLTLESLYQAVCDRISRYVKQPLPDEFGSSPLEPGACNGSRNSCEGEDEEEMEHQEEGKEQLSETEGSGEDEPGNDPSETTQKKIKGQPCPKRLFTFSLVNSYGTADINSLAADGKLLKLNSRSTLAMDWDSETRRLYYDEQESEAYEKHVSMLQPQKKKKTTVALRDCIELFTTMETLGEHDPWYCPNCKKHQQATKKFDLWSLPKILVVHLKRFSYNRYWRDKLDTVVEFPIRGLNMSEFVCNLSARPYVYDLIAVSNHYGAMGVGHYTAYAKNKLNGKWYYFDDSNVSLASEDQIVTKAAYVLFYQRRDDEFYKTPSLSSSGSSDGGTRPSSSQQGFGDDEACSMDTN
Method in brief: as §1

Measured: log2 ratio of Biotin-Ahx-Ub-VS probe labelling

Sequence of USP34 (Q70CQ2 whole entry, the tested form may be a part): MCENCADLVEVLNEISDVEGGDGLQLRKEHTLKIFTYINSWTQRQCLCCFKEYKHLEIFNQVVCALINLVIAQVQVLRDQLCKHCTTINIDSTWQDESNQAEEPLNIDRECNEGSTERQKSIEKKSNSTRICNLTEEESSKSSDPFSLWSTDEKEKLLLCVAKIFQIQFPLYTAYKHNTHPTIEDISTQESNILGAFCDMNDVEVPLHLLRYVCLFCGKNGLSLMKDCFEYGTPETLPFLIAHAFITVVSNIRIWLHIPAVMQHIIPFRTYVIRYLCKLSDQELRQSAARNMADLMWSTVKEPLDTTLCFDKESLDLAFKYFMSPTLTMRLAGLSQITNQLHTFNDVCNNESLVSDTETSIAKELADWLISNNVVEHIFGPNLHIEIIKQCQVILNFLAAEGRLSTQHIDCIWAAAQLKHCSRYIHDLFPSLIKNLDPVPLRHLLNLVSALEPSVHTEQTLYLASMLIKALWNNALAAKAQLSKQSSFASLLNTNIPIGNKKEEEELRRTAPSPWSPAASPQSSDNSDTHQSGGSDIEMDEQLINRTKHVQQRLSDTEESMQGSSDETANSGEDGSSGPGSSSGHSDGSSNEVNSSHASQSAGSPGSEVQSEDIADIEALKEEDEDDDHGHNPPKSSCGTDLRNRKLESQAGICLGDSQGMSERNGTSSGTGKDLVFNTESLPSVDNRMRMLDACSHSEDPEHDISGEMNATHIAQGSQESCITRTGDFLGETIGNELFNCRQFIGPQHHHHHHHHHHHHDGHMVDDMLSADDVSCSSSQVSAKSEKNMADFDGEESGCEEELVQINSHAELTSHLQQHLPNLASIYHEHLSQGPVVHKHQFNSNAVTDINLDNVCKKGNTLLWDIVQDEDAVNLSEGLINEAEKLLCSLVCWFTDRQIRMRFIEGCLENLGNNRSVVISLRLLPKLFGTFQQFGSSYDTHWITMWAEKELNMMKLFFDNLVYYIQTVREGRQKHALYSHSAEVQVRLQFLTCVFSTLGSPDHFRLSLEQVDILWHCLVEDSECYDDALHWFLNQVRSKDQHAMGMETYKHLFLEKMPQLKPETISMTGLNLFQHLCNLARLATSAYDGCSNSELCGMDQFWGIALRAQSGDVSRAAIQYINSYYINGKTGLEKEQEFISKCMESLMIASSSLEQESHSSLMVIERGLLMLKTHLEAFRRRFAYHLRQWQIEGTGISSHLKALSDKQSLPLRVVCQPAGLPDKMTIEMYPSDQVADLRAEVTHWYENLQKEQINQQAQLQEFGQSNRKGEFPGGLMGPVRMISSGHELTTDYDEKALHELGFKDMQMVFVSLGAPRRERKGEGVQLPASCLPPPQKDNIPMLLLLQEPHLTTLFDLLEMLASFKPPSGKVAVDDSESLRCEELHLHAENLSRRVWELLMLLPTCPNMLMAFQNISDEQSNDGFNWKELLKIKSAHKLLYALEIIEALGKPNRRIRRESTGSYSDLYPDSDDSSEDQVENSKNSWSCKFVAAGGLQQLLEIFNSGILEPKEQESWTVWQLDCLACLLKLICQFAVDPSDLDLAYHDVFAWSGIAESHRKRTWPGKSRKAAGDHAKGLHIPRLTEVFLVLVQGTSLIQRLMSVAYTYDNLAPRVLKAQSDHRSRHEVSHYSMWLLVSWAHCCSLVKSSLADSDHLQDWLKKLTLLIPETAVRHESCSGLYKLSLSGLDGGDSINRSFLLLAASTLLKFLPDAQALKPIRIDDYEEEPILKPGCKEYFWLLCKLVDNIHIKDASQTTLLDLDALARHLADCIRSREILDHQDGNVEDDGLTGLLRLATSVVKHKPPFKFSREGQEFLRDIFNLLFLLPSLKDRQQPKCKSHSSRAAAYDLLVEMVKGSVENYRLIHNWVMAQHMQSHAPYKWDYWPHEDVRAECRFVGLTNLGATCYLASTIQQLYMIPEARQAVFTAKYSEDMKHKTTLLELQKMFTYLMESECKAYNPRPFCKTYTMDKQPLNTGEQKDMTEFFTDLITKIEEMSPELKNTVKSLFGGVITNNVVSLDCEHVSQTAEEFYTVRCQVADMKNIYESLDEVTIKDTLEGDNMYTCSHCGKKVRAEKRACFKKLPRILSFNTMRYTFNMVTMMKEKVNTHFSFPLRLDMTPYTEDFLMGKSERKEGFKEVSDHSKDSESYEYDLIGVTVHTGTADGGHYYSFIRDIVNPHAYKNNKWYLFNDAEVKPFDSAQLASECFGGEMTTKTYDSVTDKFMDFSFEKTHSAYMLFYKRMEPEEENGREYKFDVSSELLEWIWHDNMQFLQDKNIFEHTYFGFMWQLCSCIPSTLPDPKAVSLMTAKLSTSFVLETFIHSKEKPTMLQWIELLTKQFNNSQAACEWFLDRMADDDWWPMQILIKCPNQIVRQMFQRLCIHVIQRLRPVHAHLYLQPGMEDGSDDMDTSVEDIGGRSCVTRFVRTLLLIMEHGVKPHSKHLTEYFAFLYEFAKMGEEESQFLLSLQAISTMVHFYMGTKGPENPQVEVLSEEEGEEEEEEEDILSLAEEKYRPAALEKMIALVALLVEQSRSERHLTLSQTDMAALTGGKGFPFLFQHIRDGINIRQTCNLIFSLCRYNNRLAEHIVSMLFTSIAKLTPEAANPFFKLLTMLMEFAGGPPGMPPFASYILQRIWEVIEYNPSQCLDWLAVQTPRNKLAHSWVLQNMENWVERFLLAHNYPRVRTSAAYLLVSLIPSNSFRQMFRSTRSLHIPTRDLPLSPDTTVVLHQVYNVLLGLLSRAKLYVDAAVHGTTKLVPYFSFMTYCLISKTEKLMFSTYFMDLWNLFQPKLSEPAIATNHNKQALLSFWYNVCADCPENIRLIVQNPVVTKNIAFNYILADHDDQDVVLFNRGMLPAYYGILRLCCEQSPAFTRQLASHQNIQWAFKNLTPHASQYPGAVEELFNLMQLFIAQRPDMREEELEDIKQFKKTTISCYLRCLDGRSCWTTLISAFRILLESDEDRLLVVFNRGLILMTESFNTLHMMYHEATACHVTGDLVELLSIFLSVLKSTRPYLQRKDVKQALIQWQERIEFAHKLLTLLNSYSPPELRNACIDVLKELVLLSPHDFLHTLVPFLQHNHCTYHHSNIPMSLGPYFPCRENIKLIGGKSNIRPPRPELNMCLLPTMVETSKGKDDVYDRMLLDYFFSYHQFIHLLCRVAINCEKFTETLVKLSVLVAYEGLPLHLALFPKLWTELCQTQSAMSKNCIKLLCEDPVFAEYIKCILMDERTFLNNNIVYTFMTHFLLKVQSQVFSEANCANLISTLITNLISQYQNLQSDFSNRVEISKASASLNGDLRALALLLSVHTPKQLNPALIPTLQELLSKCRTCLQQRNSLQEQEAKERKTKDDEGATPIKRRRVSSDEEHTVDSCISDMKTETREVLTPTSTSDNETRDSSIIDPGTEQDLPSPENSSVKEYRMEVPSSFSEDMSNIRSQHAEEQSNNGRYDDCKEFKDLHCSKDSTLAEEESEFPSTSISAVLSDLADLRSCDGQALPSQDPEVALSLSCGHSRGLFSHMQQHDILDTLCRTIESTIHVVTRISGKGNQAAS

Cc1ccccc1C1(CNC(=O)CCl)CCOCC1
inactive: USP34 0.051 | USP36 0.0925 | USP38 -0.0365 | USP39 -0.165 | USP4 -0.221
